# Test results: ChEMBL document CHEMBL4513216, “Probing the Open Global Health Chemical Diversity Library for Multistage-Active Starting Points for Next-Generation Antimalarials” (ACS Infect Dis, 2020)
# Among all 69,000 compounds or so, about 8,600 (12%) showed an effect of 50% or more. The sample holds strong results, similar compounds and a random draw of the others, so the mix is not that of the screen.
# Tested on: Plasmodium berghei
# Assay: Screen against P. berghei liver stage (PbLuc), transformed with Luciferase, at 10uM
# Type: functional, HepG2
# Conditions: tested at 10 uM
row,SMILES,INHIBITION [%]
1,CC(C)NC(=O)N1CCCn2cnc(CN3CCCC3=O)c2C1,-12.2
2,Cc1noc([C@@]23CCO[C@@H]2CCN(CC2CCOCC2)C3)n1,17.3
3,Cc1cnn(CC2CN(Cc3nc4cccnc4[nH]3)CCO2)c1 (centres undefined),45.1
4,Cc1cnc(N2CC3(CCN(S(=O)(=O)C4CC4)C3)C2)nc1,40.3
5,O=C(NCC1CCOCC1)[C@@H]1C[C@@H]2[C@@H](CCN2Cc2ccoc2)O1,12.5
6,CN1[C@H](CO)C[C@H](CNCc2ccc(Cl)c(F)c2)[C@@H]1c1ccccc1F,53.5
7,CC(C)N1[C@@H](C(=O)NCC2CC2)C[C@@H]2CN(Cc3ccco3)C[C@@H]21,-11
8,CCOC(=O)N1CCN(C(=O)C(CC)n2cccn2)CC1 (centres undefined),31.2
9,O=C(COC1CCCCC1)NS(=O)(=O)c1ccc2c(c1)OCCCO2,10
10,CCn1c(CNC(=O)Nc2nc(C)c(C)o2)nc2ccccc21,44.8
11,c1ccc2cc(OCCCN3CCn4c(nnc4C4CC4)C3)ccc2c1,35.9
12,O=C(NCCc1ccc(I)s1)N1CCC1,-7.31
13,CN(C)S(=O)(=O)N1CCN(c2ccnc(N3CCCC3)n2)CC1,5.14
14,O=C([C@@H]1C[C@@H]2CCN(C3CCOCC3)C[C@H]2O1)N1CCCC1,-9.26
15,Cc1nccn1-c1ccc(=O)n(CCNC(=O)c2cccs2)n1,18.7
16,CCN1CCN(Cc2c(C3CCCC3)[nH]c3ncccc23)CC1,20.4
17,CCC(C)NC(=O)c1sccc1-n1cnnn1 (centres undefined),-5.22
18,Cc1ccoc1C(=O)NCCOc1ccc(C(F)(F)F)cn1,31.7
19,O=C(CCN1CCOC1=O)N(Cc1ccncc1)CC1CCCO1 (centres undefined),15.7
20,Cc1cccc(-c2noc(CN3CC(n4cc(C)cn4)C3)n2)c1,90
21,CN(C)S(=O)(=O)N1CCCC(c2cccc(Cc3ccccc3F)n2)C1 (centres undefined),15.9
22,Cc1nc(Nc2nncs2)cc(C2CCCN2)n1 (centres undefined),-8.275
23,CCCN(CCC)C(=O)CN(C)C1CCc2ccccc21 (centres undefined),15.55

row,SMILES,INHIBITION [%]
1,CN(C)c1ccc2c(c1)CN(C(=O)c1c[nH]cn1)C2c1cnco1 (centres undefined),76.3
2,O=C(Nc1ccc2c(c1)OCO2)N1CCN(CCn2ccnc2)CC1,6.99
3,CCNC(=O)N1CCC(NC(=O)NCCc2cc(F)cc(F)c2)C1 (centres undefined),57.3
4,CCOc1ncccc1NC(=O)N1CCC(n2cncn2)CC1,-2.98
5,O=C(c1cnccn1)N1CCC2(CC1)CC(Oc1ccccc1)CO2 (centres undefined),41.3
6,CCc1cc(N(C)Cc2noc(CC(C)C)n2)ncn1,57.6
7,CCc1cc(CN(Cc2cccnc2)C2CN3CCC2CC3)on1 (centres undefined),28.5
8,CC(C)NC(=O)c1ccc2nnc(C3CCN(S(C)(=O)=O)C3)n2c1 (centres undefined),10.6
9,Cc1ccccc1SC1CCN(C(=O)C2[C@H]3CNC[C@@H]23)CC1 (some centres undefined),90.7
10,CCOC[C@@H]1CC[C@H]2[C@H](CCN2S(=O)(=O)Cc2ccccc2)O1,57.1
11,CC1CCCN(C(=O)c2ccn(COc3ccccc3)n2)C1 (centres undefined),27.5
12,CC(=O)N1CCCN(CCCSCc2ccccc2)CC1,15.7
13,CN(C)CC(=O)N1CCC2(CC1)COCCN(Cc1ccncc1)C2,61.4
14,Cc1ccc(N2CCC3(CCN(C(=O)c4ccccn4)CC3)CC2)nn1,0.72
15,CC(C)n1cc(CN2CCCN(C(=O)C3CCCN3C)CC2)cn1 (centres undefined),26.4
16,Cn1cc(-c2nc(CN3CCN(c4nccs4)CC3)cs2)cn1,42.7
17,CN(C)c1cc(CNC(=O)Nc2ccc(N3CCCC3)nc2)ccn1,69.7
18,O=C(COc1ccc2c(c1)CCC2)NCc1ccco1,33.2
19,CN1CCC(N[C@@H]2CO[C@H](CNC(=O)Nc3ccccc3)[C@H]2O)CC1,60.1
20,Fc1ccc(CN2CCO[C@H]3[C@H](OCCN4CCCC4)CC[C@@H]32)cc1,15.1
21,O=c1[nH]c2c(-c3ccccn3)nsc2c(=O)n1C1CCCCC1,9.41
22,Cc1cc(NC(=O)c2ccc(-n3ncc(C#N)c3N)cc2)n(C)n1,11.2
23,CC(=O)N1CCC2(CCN(CC3CCOC3)C2)CC1 (centres undefined),42.1

row,SMILES,INHIBITION [%]
1,Cc1cc(N2CCN(C(=O)Cc3c(C)nc(C)[nH]c3=O)CC2)cc(C)n1,14.9
2,Cc1noc(C)c1-c1cccc(C2CCN(CC(=O)N(C)C)CC2)n1,8
3,N#Cc1ccccc1CN1CCC2(CC1)CC(c1ccccc1)C(=O)N2 (centres undefined),62.8
4,Cc1nn(C)cc1C(=O)N1CCCC(n2cncn2)C1 (centres undefined),9.14
5,COc1cc2cc(C)c(SCCN3CCCCC3)nc2cc1OC,51.7
6,CC1c2ncc(Cn3cccn3)n2CCN1S(=O)(=O)C1CC1 (centres undefined),30.3
7,Cc1ccc(CCCC(=O)N2CCCC(CS(N)(=O)=O)C2)s1 (centres undefined),9.79
8,NC(=O)c1cn[nH]c1C1CCCN1C(=O)c1ccccn1 (centres undefined),11.8
9,COc1ccccc1CC(=O)N1CCCC(CNS(C)(=O)=O)C1 (centres undefined),4.623
10,Cn1cc(CN2CC[C@H]3OCC[C@@H](C(=O)NCc4ccco4)[C@@H]3C2)cn1,5.96
11,Cc1csc(N2CCN(C(=O)Cc3ccc(C)s3)CC2)n1,-23.8
12,CC(C)(C)c1n[nH]c(C2CN(C(=O)C3=COCCC3)CCO2)n1 (centres undefined),40.2
13,COC(=O)CN1CC2(CCNCC2)COc2ccccc2S1(=O)=O,27.6
14,CC(O)CN1CCN(C(=O)c2cc3ccccc3n2C)CC1 (centres undefined),66.8
15,CO[C@H]1C[C@@H](O)C12CCN(CCCOc1ccc(C(N)=O)cc1)CC2,33.7
16,CC(C)(C)CNC(=O)c1ccc(C(=O)O)cn1,11.3
17,CCCc1nc(CN(CC)C(=O)c2onc3ccccc23)no1,-14.1
18,COc1cccc(OCc2cc(C(=O)NC[C@H]3CCCN3)n[nH]2)c1,25.4
19,CC(C)(C)CN1CCC(c2nnc(Cn3ccnc3)n2C2CC2)CC1,38
20,COc1ccc(C[C@H]2CN(C3CCOCC3)CC[C@@H]2OCC2CC2)cc1,29.7
21,COCCN1CCO[C@@H]2CN(Cc3cc(OC)cc(OC)c3)C[C@@H]2C1,39.3
22,CN(C)[C@@H]1CCN(c2ncc(F)cn2)[C@H]1Cc1ccccc1,-101
23,COc1cccc(-n2cc3[nH]c(=O)n(C(C)C)n3c2=O)c1,-34
